Results filed as inconclusive are left out. Calls of active or inactive are those of the source. Unless noted, calls follow the shape of the dose curve; as a rule, active = well fitted curve in the direction sought with a large enough effect in the repeat runs; inconclusive = weak or mixed curves; inactive = no such curve, though single readings can be large; an effect the other way counts as inactive or inconclusive.
Experiments:
[1] = qHTS assay to identify small molecule antagonists of the estrogen related receptor (ERR) signaling pathway from Tox21 library - cell viability counter screen (AID 1224834); also: nearly all actives have a fitted effect of over 30% in size
Procedure, shortened: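 ERR reporter cells, 2,000 per well, rested 6 h, then exposed to compound in DMSO for 17.5 hours at 37 C. Viability read as fluorescence after 30 min with CellTiter-Fluor.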

[2] = biological target: Luciferin 4-monooxygenase (Photinus pyralis) (UniProt P08659); experiment: qHTS assay to identify small molecule inhibitors of firefly luciferase (AID 1224835); also: nearly all actives have a fitted effect of over 25% in size
Procedure, shortened: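 Inhibition of purified Photinus luciferase is measured by luminescence. Substrate levels (D-luciferin, ATP) sit at their KM values. Each compound is tested in a concentration series.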

[3] = qHTS assay to identify small molecule agonists of the constitutive androstane receptor (CAR) signaling pathway - cell viability counter screen (AID 1224836); also: nearly all actives have a fitted effect of over 45% in size
Procedure, shortened: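 Double-stable HepG2 hepatoma cells (hCAR plus CYP2B6-2.2kb) are treated for 23 h at 37 C with test compounds in 15-point concentration series. PK11195 at 0.75 uM final is co-added. Cell viability is quantified by CellTiter-Fluor.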

[4] = qHTS assay to identify small molecule antagonists of the constitutive androstane receptor (CAR) signaling pathway - cell viability counter screen (AID 1224837); also: nearly all actives have a fitted effect of over 45% in size
Procedure, shortened: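 HepG2 cells stably carrying hCAR and CYP2B6-2.2kb reporter, stimulated with 50 nM CITCO and compounds at 15 concentrations for 23 h at 37 C. Viability measured by CellTiter-Fluor fluorescence.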

[5] = biological target: Nuclear receptor subfamily 1 group I member 3 (Homo sapiens) (UniProt Q14994); experiment: qHTS assay to identify small molecule antagonists of the constitutive androstane receptor (CAR) signaling pathway (AID 1224838); also: nearly all actives have a fitted effect of over 40% in size
Procedure, shortened: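 HepG2 cells stably carrying hCAR and a CYP2B6-2.2kb luciferase reporter, seeded 4 hrs before compound (15 concentrations). Stimulated with 50 nM CITCO for 24 hr at 37 C. ONE-Glo luminescence read after 30 min at room temperature.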

[6] = biological target: Nuclear receptor subfamily 1 group I member 3 (Homo sapiens) (UniProt Q14994); experiment: qHTS assay to identify small molecule agonists of the constitutive androstane receptor (CAR) signaling pathway (AID 1224839); also: nearly all actives have a fitted effect of over 15% in size
Procedure, shortened: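 Readout: firefly luciferase luminescence via ONE-Glo. System: HepG2 double-stable for hCAR and CYP2B6-2.2kb. Conditions: 15-point compound titration, PK11195 at 0.75 uM final, 24 h incubation.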

[7] = qHTS assay to identify small molecule antagonists of the estrogen related receptor signaling pathway with the pleiotropic PPARgamma coactivator (PGC) from Tox21 10K library - cell viability counter screen (AID 1224840; active = well fitted cell-killing curve with a large enough effect in the repeat runs, not every such curve was filed as active; also: nearly all actives have a fitted effect of over 40% in size)
Procedure, shortened: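 PGC/ERR cells (2,000/well) plated 6 h, then compound-treated for 17.5 h at 37 C. Viability measured by CellTiter-Fluor fluorescence after 30 min at 37 C, multiplexed with the pathway assay.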

[8] = biological target: Thyrotropin receptor (Homo sapiens) (UniProt P16473); experiment: qHTS assay to identify small molecule agonists of the thyroid stimulating hormone receptor (TSHR) signaling pathway (AID 1224843; calls by dose curve; also: nearly all actives have a fitted effect of over 45% in size)
Procedure, shortened: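 HEK293 cells stably bearing the thyrotropin receptor were plated at 800 cells/well and challenged with compound (30 min, RT). Accumulated cAMP was quantified via cAMP-d2 competing for cryptate-tagged antibody.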

[9] = qHTS assay to identify small molecule agonists of the hypoxia (HIF-1) signaling pathway - cell viability counter screen (AID 1224844; calls by dose curve; also: nearly all actives have a fitted effect of over 50% in size)
Procedure, shortened: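 HRE-bla ME-180 cells, 2,000/well in 0.5% dialyzed FBS medium, treated 17 h at 37C with compounds. Viability read in the same wells as the bla reporter, by CellTiter-Glo luminescence after 30 min at room temperature.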

[10] = qHTS assay to identify small molecule agonists of H2AX (AID 1224845; active = well fitted activation curve with a large enough effect in the signal ratio in the repeat runs, not every such curve was filed as active; the % refers to the signal ratio)
Procedure, shortened: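 Phospho-H2AX Ser139 measured by HTRF (ex 320 nm; em 665 and 620 nm) after 24 hr antibody incubation. Compounds, 15 concentrations, 0.76% DMSO, were applied to CHO-K1 cells for 3hr at 37C before lysis.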

[11] = qHTS assay to identify small molecule agonists of the hypoxia (HIF-1) signaling pathway (AID 1224846; active = well fitted activation curve with a large enough effect in the signal ratio in the repeat runs, not every such curve was filed as active; the % refers to the signal ratio)
Procedure, shortened: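 HRE-bla ME-180 beta-lactamase reporter cells in medium with 0.5% dialyzed FBS, pre-incubated 5 h then exposed to compounds 17 h at 37C, 5% CO2; reporter induction read with CCF4-AM FRET substrate.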

[12] = qHTS assay to identify small molecule agonists of H2AX - cell viability counter screen (AID 1224847; calls by dose curve;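 also: wild-type CHO-K1 cells; top concentration of the series differs between compounds; nearly all actives have a fitted effect of over 30% in size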)
Procedure, shortened: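 For this counter screen, overnight-attached CHO-K1 cells received test compounds (15 concentrations, 0.76% DMSO final); 3 hr later at 37C, CellTiter-Glo reagent was added and luminescence recorded after 30 min at room temperature.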

[13] = qHTS RealTime-Glo MT Cell Viability Assay in HepG2 cells - 24 hour (AID 1224867); also: nearly all actives have a fitted effect of over 50% in size
Procedure, shortened: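 Compound treatment began 5 h after plating HepG2 cells (600/well) with NanoLuc luciferase and prosubstrate. Plates stayed at 37 C for 40 h; luminescence was captured at six time points, 0 h through 40 h.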

[14] = qHTS RealTime-Glo MT Cell Viability Assay in HEK293 cells - 32 hour (AID 1224868); also: top concentration of the series differs between compounds; nearly all actives have a fitted effect of over 50% in size
Procedure, shortened: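 Quantitative high-throughput screen of the Tox21 10K library in HEK293: cells and RealTime-Glo reagents plated together, compound added at 5 h, luminescence monitored through 40 h at 37 C.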

[15] = A CellTox Green Cytotoxicity Assay to monitor cytotoxicity in HEK293 cells - 0 hour (AID 1224869); also: nearly all actives have a fitted effect of over 50% in size
Procedure, shortened: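 HEK293 cells, 600/well, were preincubated 5 hours and then exposed to compounds at 37 C for up to 40 hours. A cell-impermeant cyanine dye staining dead-cell DNA was read by fluorescence at 0, 8, 16, 24, 32 and 40 h time points.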

[16] = qHTS RealTime-Glo MT Cell Viability Assay in HepG2 cells - 40 hour (AID 1224870); also: nearly all actives have a fitted effect of over 50% in size
Procedure, shortened: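 Real-time viability: cells seeded at 600 per well together with NanoLuc and cell-permeant prosubstrate, compounds added after 5 h incubation. Luminescence tracked at 0, 8, 16, 24, 32 and 40 h of exposure.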

[17] = qHTS assay to identify small molecule antagonists of the estrogen related receptor signaling pathway with the pleiotropic PPARgamma coactivator (PGC) from Tox21 10K library (AID 1224841; call rule not given here)
Procedure, shortened: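 PGC/ERR cell line, 2,000 cells/well, pre-incubated 6 hours at 37 C, then exposed to compounds for 18 hours at 37 C; luciferase read with One-Glo luminescence after 30 min at room temperature.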

[18] = qHTS assay to identify small molecule agonists of the estrogen related receptor signaling pathway with the pleiotropic PPARgamma coactivator (PGC) from Tox21 10K library (AID 1224842); also: nearly all actives have a fitted effect of over 15% in size
Procedure, shortened: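 Luminescence from One-Glo (30 min, room temperature) measured after PGC/ERR cells had 18 h at 37 C with pinned compound (23 nL in DMSO). Cells had been seeded at 2,000 per well and pre-incubated 6 h.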

[19] = qHTS assay to identify small molecule antagonists of the estrogen related receptor (ERR) signaling pathway from Tox21 library (AID 1224848); also: nearly all actives have a fitted effect of over 50% in size
Procedure, shortened: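 Reading was by luminescence 30 min after ONE-Glo addition. Before that, ERR cells at 2,000 per well had rested 6 h at 37 C/5% CO2 and then received pin-tooled compounds in DMSO for 18 h at 37 C.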

[20] = qHTS assay to identify small molecule agonists of the estrogen related receptor (ERR) signaling pathway from Tox21 library (AID 1224849; calls by dose curve; also: nearly all actives have a fitted effect of over 15% in size); conditions: ERR reporter cell line, ONE-Glo luciferase, 18 h; at 92.4 µM (top of the series) unless noted
Procedure, shortened: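 ERR reporter cells (NTP line) pre-incubated 6 hours at 37 C, then exposed to compounds for 18 hours at 37 C. ONE-Glo luciferase luminescence was read after 30 minutes at room temperature.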
% is scaled to controls: 0 for no effect and ±100 for the full control effect.

Chain of Luciferin 4-monooxygenase (Photinus pyralis) (P08659 whole entry, looked up): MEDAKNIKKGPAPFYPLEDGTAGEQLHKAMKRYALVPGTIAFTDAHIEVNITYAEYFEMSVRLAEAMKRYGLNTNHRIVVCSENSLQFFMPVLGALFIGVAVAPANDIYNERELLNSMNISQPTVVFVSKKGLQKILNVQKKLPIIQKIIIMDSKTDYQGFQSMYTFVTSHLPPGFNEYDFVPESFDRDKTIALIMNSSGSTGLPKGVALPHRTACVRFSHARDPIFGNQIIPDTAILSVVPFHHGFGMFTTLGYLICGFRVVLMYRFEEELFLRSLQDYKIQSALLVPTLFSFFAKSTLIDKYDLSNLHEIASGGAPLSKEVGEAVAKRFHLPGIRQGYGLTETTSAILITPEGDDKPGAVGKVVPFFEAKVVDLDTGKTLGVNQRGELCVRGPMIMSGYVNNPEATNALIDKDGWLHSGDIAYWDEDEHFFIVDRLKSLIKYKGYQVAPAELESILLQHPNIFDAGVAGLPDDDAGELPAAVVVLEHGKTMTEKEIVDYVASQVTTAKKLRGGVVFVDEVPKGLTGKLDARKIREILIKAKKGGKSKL
Chain of Thyrotropin receptor (Homo sapiens) (P16473 whole entry, looked up): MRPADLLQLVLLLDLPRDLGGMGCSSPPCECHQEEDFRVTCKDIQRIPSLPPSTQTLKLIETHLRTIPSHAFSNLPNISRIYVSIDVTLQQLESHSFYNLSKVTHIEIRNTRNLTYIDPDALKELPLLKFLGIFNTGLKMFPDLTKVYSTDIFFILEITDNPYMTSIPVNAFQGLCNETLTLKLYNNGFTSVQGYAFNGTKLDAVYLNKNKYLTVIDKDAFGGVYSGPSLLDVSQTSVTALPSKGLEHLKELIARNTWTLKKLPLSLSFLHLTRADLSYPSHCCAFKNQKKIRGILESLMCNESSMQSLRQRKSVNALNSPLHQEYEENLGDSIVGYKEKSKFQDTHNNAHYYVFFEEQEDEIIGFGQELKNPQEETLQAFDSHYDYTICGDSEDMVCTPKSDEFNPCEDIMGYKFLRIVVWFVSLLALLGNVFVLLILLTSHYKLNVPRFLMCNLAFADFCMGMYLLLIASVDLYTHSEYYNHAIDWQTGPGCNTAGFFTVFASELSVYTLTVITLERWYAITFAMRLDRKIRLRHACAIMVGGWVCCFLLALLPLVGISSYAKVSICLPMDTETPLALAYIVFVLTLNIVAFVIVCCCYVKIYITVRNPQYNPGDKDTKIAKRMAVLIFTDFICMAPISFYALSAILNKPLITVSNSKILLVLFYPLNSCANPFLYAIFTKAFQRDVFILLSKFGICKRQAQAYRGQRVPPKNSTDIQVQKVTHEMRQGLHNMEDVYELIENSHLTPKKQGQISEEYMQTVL
Chain of Nuclear receptor subfamily 1 group I member 3 (Homo sapiens) (Q14994 whole entry, looked up): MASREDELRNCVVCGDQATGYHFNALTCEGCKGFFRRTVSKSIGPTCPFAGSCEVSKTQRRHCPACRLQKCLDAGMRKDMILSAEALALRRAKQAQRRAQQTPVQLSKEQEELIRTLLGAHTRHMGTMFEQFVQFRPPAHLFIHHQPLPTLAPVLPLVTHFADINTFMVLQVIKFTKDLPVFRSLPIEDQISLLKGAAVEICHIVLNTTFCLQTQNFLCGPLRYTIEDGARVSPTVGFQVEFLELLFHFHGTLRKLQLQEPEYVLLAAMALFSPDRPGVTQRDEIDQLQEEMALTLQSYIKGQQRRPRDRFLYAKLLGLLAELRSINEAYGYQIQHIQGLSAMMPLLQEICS

CC(=O)c1ccc(Cl)c(Cl)c1Cl
inactive: Potency [1] | Potency [2] | Potency [3] | Potency [4] | Potency [5] | Potency [6] | Potency [7] | Potency [8] | Potency [9] | Potency [10] | outcome [11] | Potency [12] | outcome [13] | Potency [14] | Potency [15] | Potency [16]

COc1cc(C)c(Cc2cnc(N)nc2N)cc1OC
inactive: Potency [1] | Potency [2] | Potency [3] | Potency [4] | Potency [5] | Potency [6] | Potency [7] | Potency [17] | Potency [18] | Potency [9] | Potency [10] | outcome [11] | Potency [12] | Potency [19] | activity change, positive = activation [20] -2.44% [at 42.5 µM] | outcome [13] | Potency [14] | Potency [15]

NCCOCCOCCN
inactive: Potency [1] | Potency [2] | Potency [3] | Potency [4] | Potency [5] | Potency [6] | Potency [7] | Potency [17] | Potency [18] | Potency [8] | Potency [10] | Potency [12] | Potency [19] | activity change, positive = activation [20] -4.55% | outcome [13] | Potency [14] | Potency [15] | Potency [16]

Cc1ccc2ccccc2c1[N+](=O)[O-]
inactive: Potency [1] | Potency [2] | Potency [3] | Potency [4] | Potency [5] | Potency [6] | Potency [7] | Potency [8] | Potency [9] | Potency [10] | outcome [11] | Potency [12] | Potency [14] | Potency [15] | Potency [16]

NC(=O)c1cc[n+](CC2=C(C(=O)[O-])N3C(=O)[C@@H](NC(=O)Cc4cccs4)[C@H]3SC2)cc1
inactive: Potency [1] | Potency [2] | Potency [3] | Potency [4] | Potency [5] | Potency [6] | Potency [7] | Potency [8] | Potency [9] | Potency [10] | Potency [12] | outcome [13] | Potency [14] | Potency [15] | Potency [16]

CCCCCCCCCCCCCCCCN
inactive: Potency [1] | Potency [2] | Potency [3] | Potency [4] | Potency [5] | Potency [6] | Potency [7] | Potency [8] | Potency [9] | Potency [10] | outcome [11] | Potency [12] | Potency [14]

CC(C)(C)N
inactive: Potency [1] | Potency [2] | Potency [3] | Potency [4] | Potency [5] | Potency [6] | Potency [7] | Potency [8] | Potency [9] | Potency [10] | outcome [11] | Potency [12] | outcome [13] | Potency [14] | Potency [15] | Potency [16]

CC(=O)c1cccnc1
inactive: Potency [1] | Potency [2] | Potency [3] | Potency [4] | Potency [5] | Potency [6] | Potency [7] | Potency [17] | Potency [18] | Potency [9] | Potency [10] | outcome [11] | Potency [12] | Potency [19] | activity change, positive = activation [20] 4.95% | outcome [13] | Potency [14] | Potency [15] | Potency [16]
